Data as given in PubChem BioAssay (NCATS).
“And” between values parts separate entries of the source, which are not always exact repeats. Identical values can stand only once. Records with an inconclusive call do not appear. Where a call stands in place of a potency, no number is given. A number with no mark means an inactive call. The source made the active and inactive calls. Calls follow the shape of the dose curve; as a rule, active = well fitted curve in the direction sought with a large enough effect; inconclusive = small, poorly fitted or top-dose-only effect, or another doubt; inactive = no such curve, though single readings can be large; an effect the other way counts as inactive or inconclusive.

How the values were obtained:
[1] = molecular target: Cellular tumor antigen p53 (Homo sapiens) (UniProt P04637); test: Primary qHTS for small molecule compounds that upregulate eGFP-tagged delta133p53alpha (in N-terminal) cells. (AID 2060322); conditions: NCI-H358 eGFP-delta133p53alpha fluorescence, 24 h; activation: hits give high values;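 also: cells pre-induced with doxycycline then dosed without doxycycline; series mostly up to about 56 µM; nearly all actives have a fitted effect of over 75% in size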
Procedure, shortened: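 NCI-H358 cells pre-induced 24 h with 10 ng/ml doxycycline for eGFP-delta133p53alpha, plated dox-free and exposed 24 h at 37C to titrated compounds. Fixed, Hoechst-stained; gated GFP peak intensity by laser scanning cytometry, normalized to DMSO (0%) and 57.5 uM 5-azacytidine (100%).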

[2] = molecular target: Aldehyde dehydrogenase, mitochondrial (Homo sapiens) (UniProt P05091); test: qHTS for Inhibitors of the Aldehyde Dehydrogenase Family (ALDH2) Primary screen (AID 2061308); also: nearly all actives have a fitted effect of over 55% in size
[3] = molecular target: Retinaldehyde dehydrogenase 3 (Homo sapiens) (UniProt P47895); test: qHTS for Inhibitors of the Aldehyde Dehydrogenase Family (ALDH1A3) Validation screen (AID 2061312); also: nearly all actives have a fitted effect of over 45% in size
[4] = molecular target: Retinaldehyde dehydrogenase 3 (Homo sapiens) (UniProt P47895); test: qHTS for Inhibitors of the Aldehyde Dehydrogenase Family (ALDH1A3) Primary screen (AID 2061315)
[5] = BET inhibitor-based combinations targeting novel dependencies in MECOM-rearranged (r) AML: SET-2 cell line (AID 2202231); conditions: SET-2 AML cells viability, CellTiter-Glo luminescence, 48 h; viability: hits give low values, concentration not given here; also: nearly all actives have a fitted effect of over 35% in size; also: potency is read from the fitted curve at half-maximal effect
Procedure, shortened: (§1)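 Readout: CellTiter-Glo luminescence. Exposure: 48 h, 11 concentrations, 500 cells/well. Metric: AUC and within-line Z-AUC after DMSO/empty-well normalization.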

[6] = BET inhibitor-based combinations targeting novel dependencies in MECOM-rearranged (r) AML: OCI-AML3 cell line (AID 2202232); conditions: Potency: OCI-AML3 viability; also: nearly all actives have a fitted effect of over 35% in size; also: potency is read from the fitted curve at half-maximal effect
Procedure, shortened: as §1

[7] = BET inhibitor-based combinations targeting novel dependencies in MECOM-rearranged (r) AML: MV-4-11 cell line (AID 2202233); also: nearly all actives have a fitted effect of over 45% in size; also: potency is read from the fitted curve at half-maximal effect
Procedure, shortened: (§2)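 Seeding density was 500 cells/well, and drug exposure lasted 48 hr under standard culture conditions. Read-out used CellTiter-Glo reagent with a 15 min room-temperature incubation before luminescence measurement; AUC and Z-AUC summarize the normalized responses.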

[8] = BET inhibitor-based combinations targeting novel dependencies in MECOM-rearranged (r) AML: HNT-34 cell line (AID 2202234); also: nearly all actives have a fitted effect of over 35% in size; also: potency is read from the fitted curve at half-maximal effect
Procedure, shortened: as §2

[9] = BET inhibitor-based combinations targeting novel dependencies in MECOM-rearranged (r) AML: AML-191 cell line (AID 2202236; also: nearly all actives have a fitted effect of over 35% in size; also: potency is read from the fitted curve at half-maximal effect)
Procedure, shortened: as §1

[10] = BET inhibitor-based combinations targeting novel dependencies in MECOM-rearranged (r) AML: AML-194 cell line (AID 2202237; also: nearly all actives have a fitted effect of over 40% in size; also: potency is read from the fitted curve at half-maximal effect)
Procedure, shortened: as §1

[11] = BET inhibitor-based combinations targeting novel dependencies in MECOM-rearranged (r) AML: UCSD-AML1 cell line (AID 2202235); also: nearly all actives have a fitted effect of over 40% in size; also: potency is read from the fitted curve at half-maximal effect
Procedure, shortened: as §2

Cellular tumor antigen p53 (Homo sapiens), sequence (P04637 whole entry, looked up): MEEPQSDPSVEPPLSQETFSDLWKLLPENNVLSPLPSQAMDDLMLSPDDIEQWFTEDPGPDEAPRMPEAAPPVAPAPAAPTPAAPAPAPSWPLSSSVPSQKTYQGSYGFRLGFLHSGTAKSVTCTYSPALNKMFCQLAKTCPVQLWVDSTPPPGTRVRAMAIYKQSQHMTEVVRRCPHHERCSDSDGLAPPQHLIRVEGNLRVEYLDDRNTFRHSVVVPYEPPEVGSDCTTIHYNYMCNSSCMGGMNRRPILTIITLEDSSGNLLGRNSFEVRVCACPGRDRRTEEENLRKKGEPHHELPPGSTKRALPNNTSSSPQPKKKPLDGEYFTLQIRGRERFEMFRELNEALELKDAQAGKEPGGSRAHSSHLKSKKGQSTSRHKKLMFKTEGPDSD

| Structure (SMILES) | activation [1] | Potency [2] | Potency [3] | Potency [4] | Potency [5] | Potency [6] | Potency [7] | Potency [8] | Potency [9] | Potency [10] | viability [5] | Potency [11] |
| --- | --- | --- | --- | --- | --- | --- | --- | --- | --- | --- | --- | --- |
| Cc1[nH]c(/C=C2\C(=O)Nc3ccc(S(=O)(=O)N(C)c4cccc(Cl)c4)cc32)c(C)c1C(=O)N1CCN(C)CC1 | -19.1% | inactive | inactive | inactive | 20.9 µM (active) | 10.5 µM (active) | 4.68 µM (active) | 16.6 µM (active) | 7.42 µM (active) | 7.42 µM (active) | – | – |
| CNC1CCC(N(Cc2cccc(-c3ccncc3)c2)C(=O)c2sc3c(F)ccc(F)c3c2Cl)CC1 (stereo not given) | 21.5% | inactive | inactive | inactive | 26.3 µM (active) | 16.6 µM (active) | 16.6 µM (active) | – | 20.9 µM (active) | 23.5 µM (active) | – | – |
| O=P(O)(O)C(O)(Cc1cccnc1)P(=O)(O)O | 20.9% and -4.4% and 7.64% | inactive | inactive | inactive | – | inactive | – | inactive | inactive | inactive | 110% | inactive |
| CNC(=O)c1ccc(-c2cnc3ncc(Cc4ccc5ncccc5c4)n3n2)cc1F | -4.61% and -7.16% | inactive | inactive | inactive | – | inactive | – | 18.6 µM (active) | – | inactive | 95.9% | inactive |
| COCCOc1ccc(N2CCN(CCn3ncc4c3nc(N)n3nc(-c5ccco5)nc43)CC2)cc1 | 6.21% | inactive | inactive | inactive | – | inactive | – | – | inactive | inactive | 113% | inactive |
| Cc1cc(-c2ncc(CC(=O)Nc3ccc(-c4cnccn4)cn3)cc2C)ccn1 | -9.46% and -6.68% | inactive | inactive | inactive | 11.8 µM (active) | 8.33 µM (active) | 8.33 µM (active) | – | – | inactive | – | 26.3 µM (active) |
| CC[C@H](CC#N)OC(=O)N[C@@H](C)c1cccc(NC(=O)Nc2ccc(-c3cnco3)c(OC)c2)c1 | 7.84% and -10.5% | inactive | inactive | inactive | – | 0.468 µM (active) | 0.235 µM (active) | 0.525 µM (active) | – | – | – | 0.296 µM (active) |
| CC(C)C(=O)Nc1ncc(-c2cc(C(F)F)nn2-c2c(Cl)cccc2Cl)s1 | 35.2% and 29.6% | inactive | inactive | inactive | – | 23.5 µM (active) | 20.9 µM (active) | 16.6 µM (active) | 20.9 µM (active) | – | – | inactive |
| C=Cc1cc(O)cc2nc(-c3ccc(O)c(F)c3)oc12 | -0.955% | inactive | inactive | inactive | – | – | – | inactive | – | inactive | 113% | inactive |
| CS(=O)(=O)c1ccc(-c2nnc(/C=C/c3nnc(-c4ccc(C#N)cc4)o3)n2-c2ccccc2Cl)nc1 | -4.77% | inactive | inactive | inactive | – | – | – | inactive | – | inactive | 111% | inactive |
| O=C(O)C[C@H](O)C[C@H](O)/C=C/c1c(C2CC2)nc2ccccc2c1-c1ccc(F)cc1 | 15.3% | inactive | inactive | inactive | – | 1.05 µM (active) | 2.09 µM (active) | 2.95 µM (active) | 10.5 µM (active) | 13.2 µM (active) | – | 2.63 µM (active) |
| CCO[C@@H]1OC(=O)C[C@@H]1NC(=O)[C@@H]1CCCN1C(=O)[C@@H](NC(=O)c1ccc(N)c(Cl)c1)C(C)(C)C | -7.64% | inactive | inactive | inactive | – | – | inactive | inactive | – | inactive | 112% | inactive |
| CC1COC2(CCN(c3nc(=O)c4cc(C(F)(F)F)cc([N+](=O)[O-])c4s3)CC2)O1 (stereo not given) | -5.81% and -10.5% | inactive | inactive | inactive | – | – | inactive | – | inactive | inactive | 104% | inactive |
| Cc1nn(C)c(COc2ccc(N3CCN(S(=O)(=O)N(C)C)CC3)cc2)c1-c1cccc2c(CCCOc3cccc4ccccc34)c(C(=O)O)n(CCN3CCOCC3)c12 | -22.8% | inactive | inactive | inactive | – | – | 6.61 µM (active) | – | inactive | inactive | 112% | inactive |
| CN(C)N(C)C(=O)[C@@]1(Cc2ccccc2)CCCN(C(=O)[C@@H](Cc2c[nH]c3ccccc23)NC(=O)C(C)(C)N)C1 | -17.2% | inactive | inactive | inactive | – | – | – | 16.6 µM (active) | inactive | inactive | 113% | inactive |
